Reference: PubChem BioAssay (NCI)
The panel holds about 83,000 compounds, 20% with a hit somewhere; the sample as a whole holds those more often.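 A percent growth of 40 corresponds to 60% growth inhibition; 0 means no net growth; -100 means all cells died. Active threshold: below 10.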 Unmarked numbers belong to inactive results. Activity calls are given as the source filed them.

Tested on: HL-60(TB) leukemia
Assay: NCI-60 one-dose screen, 48 h (100 = growth as untreated, 0 = no growth, -100 = all killed)
Settings: 10 µM unless noted

Row | Compound | growth
1 | O=[N+]([O-])c1cc(F)c2cccnc2c1O | 72.9%
2 | CCN(CC)CC[n+]1cc2cc(OC)c(OC)cc2c2ccc3cc4c(cc3c21)OCO4 | -33.5% (active)
3 | C=CCn1c(SCC(=O)Nc2ccc(C(=O)/C=C/c3cc(OC)c(OC)c(OC)c3)cc2)nnc1-c1cc(OC)c(OC)c(OC)c1 | 16.5%
4 | CCCCC(O)c1ccccc1 (stereo not given) | 99.2%
5 | COc1ccc(/C(=C\c2ccc3c(c2)OCO3)C(=O)Nc2nc3ccc(F)cc3s2)cc1OC | 93%
6 | CC1(C)CC(C(=O)OCCCCCCCCCCC[P+](c2ccccc2)(c2ccccc2)c2ccccc2)C(C)(C)N1O (stereo not given) | -70.8% (active)
7 | CCCCCCN1CSC(=S)N(CCCCCC)C1 | 112%
8 | COc1cc2nc3cc([N+](=O)[O-])ccc3c(NCCCNCC(C)(C)O)c2cc1OC | -0.733% (active)
9 | COC1C(O)CC(OC2CC(OC3CC(O[C@@H]4C(=O)c5c(cc6cc(OC7CC(OC8CC(O)C(O)C(C)O8)C(O)C(C)O7)c(C)c(O)c6c5O)CC4[C@H](OC)C(=O)C(C)=O)OC(C)C3O)OC(C)C2O)OC1C (stereo not given in full) | -18.6% (active)
10 | CCCCCCCC/C=C/CCCCCCCC1=NCC[N+]1(CCO)CCO | 31.7%
11 | Cn1cc(Nc2nccc(-c3ccc(N4CCCC4)c(C#N)c3)n2)cn1 | -17.8% (active)
12 | CN1C(=O)/C(=C\c2c(Cl)cccc2Cl)c2ccccc21 | 80.9%
13 | OC(c1cccc(OCc2ccccc2)c1)c1nnc(-c2ccccc2)o1 (stereo not given) | 96.3%
14 | CC(C)n1cc2c(N)ncnc2n1 | 101%
15 | c1cc(OCCN2CCCCC2)ccc1CNc1ccc2nc(CCC3CCCCC3)[nH]c2c1 | -31.6% (active)
16 | COc1ccc2c(c1)CC=C1[C@@H]2CC[C@]2(C)C(=O)/C(=N/O)C[C@@H]12 | 53.4%
17 | O=C1Nc2ccc(Cl)cc2/C1=C\c1c(-c2ccc(F)cc2)nc2ccccn12 | -37.7% (active)
18 | COC(=O)[C@H](C)NC(=O)c1ccc(NC(=O)c2[nH]c(C)c(Cl)c2Cl)c(OCCN)c1 | 95.2%
19 | COc1ccc(N2C(=O)/C(=C/C(Cl)=C/c3ccc([N+](=O)[O-])cc3)SC2=S)cc1 | -14% (active)
20 | O=C(NNC(=O)N1c2ccccc2C=Cc2ccccc21)c1ccccc1 | 98.8%

Row | Compound | growth
21 | COc1ccc(CCNC2=CC(=O)CCC2)cc1OC | 69.4%
22 | CCCC(CCC)NCC(O)c1cc(-c2ccc(C(F)(F)F)cc2)nc(C(F)(F)F)c1 (stereo not given) | -46.3% (active)
23 | COc1ccc(/C=C/C(=O)c2ccc(NC(=O)CSc3nnc(-c4cc(OC)c(OC)c(OC)c4)o3)cc2)cc1 | -53.4% (active)
24 | CC(C)(CO)N(CCO)CCO | 103%
25 | N#Cc1c(-c2ccc(Cl)cc2)nc(NN=Cc2ccc[nH]2)nc1N1CCOCC1 | 2.28% (active)
26 | O=C(O)[C@@H](Cc1ccc2ccccc2c1)NC(=O)n1c2ccccc2c2ccccc21 | 6.8% (active)
27 | COc1ccc2nc(SCC(=O)Nc3ccccc3C)[nH]c2c1 | 100%
28 | O=C1Nc2ccccc2/C1=C/c1c[nH]c2ccccc12 | 102%
29 | O=c1c2ccccc2sc2c(NCCN3CCOCC3)nc3ccccc3c12 | 75.9%
30 | O=C(Nc1ccc(I)cc1)c1cccc([N+](=O)[O-])c1O | 9.44% (active)
31 | CCCCCCCCCCCCCCCCNC(=S)N/N=C/c1ccc(OC)cc1 | 94.3%
32 | CCOC(=O)Cc1csc2nc(-c3ccccc3)nn12 | 53%
33 | FC(F)(F)c1ccc(/C=N/Nc2nnc3n2N=C(c2ccc(Cl)cc2)CS3)cc1 | 93.3%
34 | COC(=O)c1oc2c(C(C)=O)c(OCCN3CCCCC3)ccc2c1C | 110%
35 | CCCCC1=C(Br)C(=O)c2ncccc2C1=O | 83.3%
36 | C#Cc1cccc(NC(=O)Nc2cccc(N=C=S)c2)c1 | 98.7% [8.25 µM]
37 | COc1ccc(C2NN=C3c4ccccc4CCC32)cc1 (stereo not given) | 40.7%
38 | CCCCCCC(C)c1ccccc1O (stereo not given) (tested in a mixture with another compound) | 113%
39 | Cc1ccc(C2CC3c4ccccc4C2C2CCCCN32)cc1 (stereo not given) | 52.8%
40 | COc1ccc2c(c1)nc(N)c1c3cc(C)c(C)cc3cn21 | 79.6%
